ChEMBL document CHEMBL3433997, “St. Jude Leishmania screening dataset” (2016)

Experiments:
Format in all cases: functional
[1] = biological target: Solute carrier family 2, facilitated glucose transporter member 1 (Homo sapiens) (UniProt P11166); test: ST_JUDE_LEISH: Cytotoxicity at 2uM final concentration against transgenic Leishmania Mexicana promastigotes LmGLUT1 that are glucose transport deficient and complemented with the human glucose transporter GLUT1. Activity is measured by DNA content using SYBR green in vitro
Solute carrier family 2, facilitated glucose transporter member 1 (Homo sapiens), sequence (P11166 whole entry): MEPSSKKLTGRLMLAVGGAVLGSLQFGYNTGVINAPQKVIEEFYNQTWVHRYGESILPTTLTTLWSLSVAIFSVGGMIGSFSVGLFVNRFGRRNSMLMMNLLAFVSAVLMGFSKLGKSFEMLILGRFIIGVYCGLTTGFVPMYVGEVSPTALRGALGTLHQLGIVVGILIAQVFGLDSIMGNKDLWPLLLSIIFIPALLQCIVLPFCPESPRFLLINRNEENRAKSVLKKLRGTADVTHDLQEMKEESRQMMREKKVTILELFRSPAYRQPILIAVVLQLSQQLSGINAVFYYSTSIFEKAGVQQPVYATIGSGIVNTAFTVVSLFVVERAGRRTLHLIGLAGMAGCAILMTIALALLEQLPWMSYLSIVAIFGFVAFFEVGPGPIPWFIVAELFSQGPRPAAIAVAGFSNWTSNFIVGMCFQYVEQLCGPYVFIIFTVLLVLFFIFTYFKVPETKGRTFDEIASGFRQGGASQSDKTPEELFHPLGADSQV

[2] = biological target: Hexose transporter 1 (Plasmodium falciparum) (UniProt O97467); test: ST_JUDE_LEISH: Cytotoxicity at 2uM final concentration against transgenic Leishmania Mexicana promastigotes LmPfHT that are glucose transport deficient and complemented with the Plasmodium falciparum hexose transporter. Activity is measured by DNA content using SYBR green in vitro
[3] = biological target: Glucose transporter (Leishmania mexicana) (UniProt O61059); test: ST_JUDE_LEISH: Cytotoxicity at 2uM final concentration against transgenic Leishmania Mexicana promastigotes LmGT2 that are glucose transport deficient and complemented with the L. Mexicana glucose transporter 2. Activity is measured by DNA content using SYBR green in vitro

| SMILES | inhibition [1] [%] | inhibition [2] [%] | inhibition [3] [%] |
| --- | --- | --- | --- |
| CC(C)(C)c1cc2cc(Nc3ccnc4cc(-c5nccs5)ccc34)ccc2[nH]1 | 6.8 | 7.87 | 5.41 |
| O=C(Nc1cccc(-c2cc(-c3c(Cl)cccc3Cl)no2)c1)c1cncc(-c2cccs2)c1 | 16 | 11.1 | 10.8 |
| CCCC(=O)c1cnc2c(I)cccc2c1Nc1ccccc1C | 3.51 | 4.24 | 3.57 |
| Cc1cccc(CNc2nc(C)cc(N[C@@H](CC(C)C)C(=O)NCc3cccc(F)c3)n2)c1 | 4.53 | 3.4 | -0.42 |
| CCCc1cc(Cc2cnc(N)nc2N)cc(CCC)c1OCCCCC(=O)O | 1.12 | 1.3 | 0.16 |
| N#CCCN1CCN(Cc2cccc(-c3ccc(-c4nc5cc(F)ccc5[nH]4)cc3)c2)CC1 | 4.34 | 0.68 | 3.71 |
| O=[N+]([O-])c1ccc(-n2nc(Cc3ccccc3)n(Cc3cccc(F)c3)c2=S)c(C(F)(F)F)c1 | 2.84 | 3.14 | -0.25 |
| CCCN1CCC2(CC1)NC(C(=O)NCCC(C)C)Cc1c2[nH]c2cc(Cl)ccc12 (centres undefined) | 6.25 | 6.94 | 2.82 |
| CCCCC1(NC(=O)[C@@H](Nc2ccc(C#N)c3ccccc23)C2CCCCC2)CCCCC1 | -1.28 | -0.56 | -0.93 |
| CC(=O)Nc1ccc2[nH]cc(C3CCN(CCC4CCN(C(=O)/C=C/c5ccc(Cl)c(Cl)c5)CC4)CC3)c2c1 | 8.34 | 7.25 | 5.15 |
| O=C(Nc1ccc(OC2CCN(Cc3ccco3)C2)c(Cl)c1)c1ccc2ncccc2c1 (centres undefined) | 0.4 | -3.49 | 0.71 |
| O=C(NCc1cccc2ccccc12)C(c1cc2ccccc2o1)N1CCN(C(c2ccccc2)c2ccccc2)CC1 (centres undefined) | 3.87 | 1.42 | -2.97 |
| Cc1cc(=O)[nH]c(-n2nc(C)cc2NC(=O)CC(c2ccccc2)c2ccccc2)n1 | 14.8 | 23.1 | -1.63 |
| OCC1CCN(Cc2ccc(-c3ccc(-c4nc5cc(F)ccc5[nH]4)s3)cc2)CC1 | 4.75 | 3.26 | 4.89 |
| CC(C)(C)c1ccc(S(=O)(=O)Nc2ccccc2N2CCOCC2)cc1 | 6.54 | 4.11 | 0.2 |
| Cc1ccc(CNC(=O)[C@H](CC(C)C)Nc2cc(C)nc(Nc3ccccc3)n2)cc1 | 3.16 | 4.07 | -0.24 |
| CC(=O)N[C@H](C(=O)Nc1ccc(-c2ccc(-c3nc4cc(C(F)(F)F)ccc4[nH]3)cc2)cc1)C(C)C | 4.54 | 3.08 | 0.17 |
| Cc1cc(NCCC(=O)NCc2cccc(F)c2)nc(NCCc2ccc(F)cc2)n1 | 5.01 | 3.24 | 3.7 |
| Cc1cccc2nc(-c3ccc(-c4ccc(CNCCc5ccncc5)cc4)cc3)[nH]c12 | 13.2 | 21.1 | 10.1 |
| Cc1ccc(CN2CCCN(Cc3cccc(NC(=O)c4cc5ccccc5s4)c3)CC2)cc1 | -0.92 | -0.94 | -2.83 |
| Cc1cc(NC(c2ccc(Cl)cc2)c2ccc3cccnc3c2O)no1 (centres undefined) | 16.6 | 22.8 | 6.2 |
| C[C@@H](CC1CCCCC1)OC(=O)N[C@H]1CCN(C#N)C1 | 12.8 | 8.07 | 7.29 |
| COc1ccc(Nc2ncc3c(-c4cccc(NC(=O)Cc5ccncc5)c4)c[nH]c3n2)cc1OC | -0.87 | -1.41 | -1 |
| Fc1cc(Cl)ccc1Nc1ccnc2cc(-c3ccc(CN4CCOCC4)o3)ccc12 | 20.6 | 52.9 | 43.6 |

| SMILES | inhibition [1] [%] | inhibition [2] [%] | inhibition [3] [%] |
| --- | --- | --- | --- |
| COc1ccc2nc(N(CCCn3ccnc3)C(=O)C=Cc3cccs3)sc2c1 | 3.73 | 3.16 | -2.84 |
| CCCCCOc1ccc(C(O)C(CN2CCCCC2)c2ccccc2)cc1 (centres undefined) | 5.64 | 4.91 | 5.39 |
| CCOCCCn1c(=N)c(C(=O)NC(C)c2ccccc2)cc2c(=O)n3cccc(C)c3nc21 (centres undefined) | 7.84 | 6.01 | 3.81 |
| CC(C)(C)C/C=C\c1ccc(C(=O)NCC2CC2)cc1 | 6.73 | 9.04 | 3.76 |
| Cc1ccc(Nc2ccnc(Nc3ccc(F)c(Cl)c3)n2)cc1O | 6.74 | 10.4 | 2.04 |
| O=C(/C=C/c1ccc(Cl)c(Cl)c1)NCCCCCN1CCC(NC(=O)c2cccc(Cl)c2)CC1 | 9.72 | 10.2 | 7.71 |
| O=C(CCCCCNC(=O)c1ccc(O)c(-c2ccc(Cl)c(Cl)c2)c1)NC1CCCCCC1 | 4.53 | 3.51 | 4.8 |
| COc1ccc(NCCCNc2ccnc3ccccc23)cc1 | 5.01 | 4.48 | 1.73 |
| CCN(CC)CCN(Cc1ccc(-c2ccc(C(F)(F)F)cc2)cc1)C(=O)Cn1c(CCc2cccc(F)c2F)nc(=O)c2ccc(C)cc21 | 0.88 | 1.15 | 0.22 |
| Cc1cc(N[C@@H](Cc2ccccc2)C(=O)NCc2cccc(F)c2)nc(NCCc2cccs2)n1 | 2.6 | 2.99 | 2.23 |
| Cn1cncc1C(=O)Nc1cccc(-c2ccc(-c3nc4cc(F)ccc4[nH]3)s2)c1 | 3.18 | 3.3 | -0.1 |
| CC(C)=C(C(=O)OCc1ccccc1)N1C(=O)[C@@H](NC(c2ccccc2)(c2ccccc2)c2ccccc2)[C@H]1[S+]([O-])CC(=O)OC(C)(C)C (some centres undefined) | 0.68 | -0.01 | 0.75 |
| CCCNCc1ccc(-c2ccc(CN(CCOC)C(=O)CCCOCc3ccccc3)cc2)nc1 | 3.08 | 1.41 | 0.45 |
| Cc1ccc(O)c(CN2CCCC(COC(c3ccc(F)cc3)c3ccc(F)cc3)C2)c1 (centres undefined) | 2.33 | -0.35 | -4.12 |
| CNC(=O)C1Cc2c([nH]c3ccc(Br)cc23)C2(CCN(CCc3ccccc3)CC2)N1 (centres undefined) | 5.38 | 3.44 | 6.65 |
| Nc1c2c(nc3ccc(C(=O)Nc4ccc(Br)cc4)cc13)CCCC2 | 5.71 | 6.08 | 2.67 |
| C=CCOc1ccc(-c2c(C)[nH]c(C)c(Br)c2=O)cc1 | 2.12 | 2.01 | -0.17 |
| COc1ccc(CNCc2cccc(-c3ccc(-c4nc5ccccc5[nH]4)cc3)c2)cc1 | 3.35 | 1.89 | 3.52 |
| CS(=O)(=O)Nc1ccc2[nH]cc(C3CCN(CCCCCNC(=O)/C=C/c4ccc(Cl)c(Cl)c4)CC3)c2c1 | 3.05 | 3.77 | 3.35 |
| Cc1ccc(Cn2ncc(N3CCNCC3)c(Cl)c2=O)cc1NC(=O)Nc1ccc(-c2ccccc2)cc1 | -0.01 | 2.78 | 2.01 |
| c1ccc(CNCc2cccc(-c3ccc(-c4nc5ccccc5[nH]4)cc3)c2)cc1 | 6.45 | 4.96 | 7.51 |
| O=c1cc(NCCCNCc2cc(F)cc(C(F)(F)F)c2)[nH]c2ccccc12 | -0.27 | -0.14 | 4.38 |
| CC(=O)N1N=C(c2cccs2)Sc2c1nc(-c1ccc(Cl)cc1)n2C(C)=O | 11.9 | 12.2 | 11.9 |
| O=C(c1ccc(-c2ccc(-c3nc4cc(C(F)(F)F)ccc4[nH]3)s2)cc1)N1CCCCC1CN1CCC(O)C1 (centres undefined) | 7.23 | 5.1 | 2.98 |
